# Screen size: about 360,000 compounds; about 3,100 (0.86%) were called active.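 The calls were made as follows: active = inhibition or corrected inhibition above about 18%, plus a signal ratio from 0.5 to 1.5 (limit read from the data, passing the limit was not always enough); inactive = the rest.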 Many of the other results were omitted from the sample, so actives are more common in it than they were.
# Target: Neuropilin-1 (Homo sapiens) (UniProt O14786)
# Test: modulators of CendR peptide binding to NRP-1, primary screen, biochemical, fluorescence polarization, uHTS (AID 602438)
# Conditions: FAM-RPARPAR peptide binding to NRP-1, fluorescence polarization; at 25 µM; active compounds read high
# Sequence of Neuropilin-1 (Homo sapiens) (O14786 whole entry, looked up): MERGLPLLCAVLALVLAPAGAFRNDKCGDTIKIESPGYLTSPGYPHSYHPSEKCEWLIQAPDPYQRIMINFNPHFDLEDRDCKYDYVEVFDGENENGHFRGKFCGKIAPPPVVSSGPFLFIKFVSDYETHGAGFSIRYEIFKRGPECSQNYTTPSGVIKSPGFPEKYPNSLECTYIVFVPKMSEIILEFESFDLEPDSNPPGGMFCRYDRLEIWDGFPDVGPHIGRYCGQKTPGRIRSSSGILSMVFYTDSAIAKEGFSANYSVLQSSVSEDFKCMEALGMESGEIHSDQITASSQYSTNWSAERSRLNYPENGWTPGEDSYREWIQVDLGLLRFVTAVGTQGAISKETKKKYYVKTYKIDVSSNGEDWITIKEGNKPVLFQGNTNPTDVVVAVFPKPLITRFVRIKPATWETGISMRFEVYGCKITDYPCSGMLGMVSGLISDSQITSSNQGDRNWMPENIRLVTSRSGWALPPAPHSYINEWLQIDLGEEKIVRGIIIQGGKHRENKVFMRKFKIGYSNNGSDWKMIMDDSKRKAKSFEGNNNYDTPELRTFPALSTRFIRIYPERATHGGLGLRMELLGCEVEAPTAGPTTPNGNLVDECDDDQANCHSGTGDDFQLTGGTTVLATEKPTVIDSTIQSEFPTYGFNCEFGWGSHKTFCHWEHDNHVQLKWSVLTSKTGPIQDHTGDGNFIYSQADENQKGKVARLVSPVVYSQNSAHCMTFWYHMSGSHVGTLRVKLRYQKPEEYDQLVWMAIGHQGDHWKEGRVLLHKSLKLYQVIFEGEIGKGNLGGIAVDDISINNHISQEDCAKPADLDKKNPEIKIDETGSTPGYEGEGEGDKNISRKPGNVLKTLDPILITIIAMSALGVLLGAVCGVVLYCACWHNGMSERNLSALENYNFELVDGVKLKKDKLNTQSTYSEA
row,Structure (SMILES),inhibition
1,COC(C[C@@H](O)[C@H](C)[C@H](O)COCc1ccccc1)OC,18.6% (active)
2,O=C(Cc1ccccc1)Nc1cccc(C(=O)N/N=C/c2ccco2)c1,-32.3% (inactive)
3,O=C(O)C(c1ccccc1)C1(O)CCCCC1 (configuration not stated),-0.6% (inactive)
4,CCN(C(=O)COC(=O)c1ccccc1O)c1cccc2ccccc12,6.5% (inactive)
5,CCN=C1S/C(=C\c2cc(Br)ccc2OCC(=O)OCC)C(=O)N1CC,-10.1% (inactive)
6,CCC(C(=O)NC1CCCC1)N(C(=O)c1snc(C(N)=O)c1N)c1ccc2c(c1)OCCO2 (configuration not stated),5.9% (inactive)
7,CSCC[C@H](NC(=O)CCCn1nnc2ccccc2c1=O)C(=O)O,-1.8% (inactive)
8,N#CC(C(N)=O)=C1CCC2(CC1)OCCCCO2,-11% (inactive)
9,COc1cc(OC)cc(C(=O)N[C@H](C(=O)NNC(=O)c2ccc(Br)cc2)C(C)C)c1,22.8% (active)
10,CCOC(=O)c1c(/N=C/C2C(=O)CC(C)(C)CC2=O)sc(C)c1C,-41.2% (inactive)
11,CN(CCO)C(=O)c1nc[nH]c1C(=O)N(C)Cc1ccccc1,9.7% (inactive)
12,COc1cc(NC(=O)COC(=O)c2ccc([N+](=O)[O-])s2)cc(OC)c1OC,-5.2% (inactive)
13,Nc1cccc(-c2cncc(N3CCN(Cc4ccccn4)CC3)n2)c1,1.6% (inactive)
14,CCC(=O)NNc1cc(=O)c2c(=O)n(C)c(=O)n(C)c2[nH]1,1.9% (inactive)
15,CC1=NN(C(=O)c2ccc(Br)cc2)C(O)(c2ccccc2)C1 (configuration not stated),-3% (inactive)
16,Cc1cc(N=CC2=C(O)CCCC2=O)no1,10.1% (inactive)
17,Cc1cc2oc(=O)cc(-c3ccccc3)c2c(C)c1-c1ccc(OC(F)(F)F)cc1,0.8% (inactive)
18,COc1cc(OC)cc(C(=O)NC(C(=O)N2CCC2)C(C)C)c1 (configuration not stated),-2.9% (inactive)
19,O=C(O)C1CCCN1C1=NS(=O)(=O)c2ccccc21 (configuration not stated),9.6% (inactive)

row,Structure (SMILES),inhibition
1,CC[C@@]1(C(=O)OC)N[C@H](CN(C)C(C)=O)[C@@H]2C(=O)N(C)C(=O)[C@@H]21,-0.8% (inactive)
2,COc1cc(C2C(C(=O)c3sc(C)nc3C)=C(O)C(=O)N2CCN(C)C)cc(OC)c1OC (configuration not stated),0.6% (inactive)
3,Cc1ccc(CC2CC(=O)N(c3cc(C)ccc3C)C2=O)cc1 (configuration not stated),50% (active)
4,COc1ccc(CCc2nc(-c3cccs3)no2)cc1,-5.8% (inactive)
5,CC1O[C@@H](OC2C(O)C(C)O[C@H](OC(=O)[C@]34CCC(C)(C)C[C@H]3C3=CCC5[C@@]6(C)CC(O)C(O[C@@H]7OC(CO)C(O)[C@@H](O)[C@@H]7O)[C@@](C)(C(=O)O)C6CC[C@@]5(C)[C@]3(CO)CC4)C2O[C@H]2OC(C)[C@@H](O[C@@H]3OCC(O[C@@H]4OC(CO)C(O)[C@H](O)C4O)[C@@H](O)[C@@H]3O)[C@H](O)C2O)C(O)C(O)C1O (some centres not stated),36.2% (active)
6,COc1ccc(OC)c(S(=O)(=O)NCCC(C)C)c1,6.4% (inactive)
7,CC(Oc1cccc(Cl)c1)C(=O)NC1CC(C)(C)NC(C)(C)C1 (configuration not stated),24.2% (active)
8,Cc1ccc(F)c(S(=O)(=O)NC(=O)C2(C)CCN2C(=O)c2ccco2)c1 (configuration not stated),24.2% (active)
9,O=C(OCc1ccc([N+](=O)[O-])cc1)C1CC(=O)N(Cc2ccccc2Cl)C1 (configuration not stated),-11.4% (inactive)
10,CCc1nc2c(OCc3ccc(C(=O)OC)cc3)cccn2c1N(C)C(=O)C(C)C,13.8% (inactive)
11,CC1(c2cccc(Br)c2)NC(=O)N(CC(=O)NCCC2=CCCCC2)C1=O (configuration not stated),6.7% (inactive)
12,O=C(O)C1CCN(c2ccc([N+](=O)[O-])cc2[N+](=O)[O-])CC1,27.4% (active)
13,C=CCNC(=O)COc1coc(CN2CCN(Cc3ccccc3)CC2)cc1=O,2% (inactive)
14,CCCNC(=O)c1cc2c(c(-c3cccc(-c4ccc(C#N)cc4)c3)n1)[C@@H](CCO)N(C(=O)CC)C2,8.8% (inactive)
15,Nc1nc(SCc2ccc([N+](=O)[O-])cc2)c2ncn(C3OC(CO)C(O)C3O)c2n1 (configuration not stated),-20.4% (inactive)
16,COc1cc2c(=O)n(C)c3ccccc3c2cc1OC,0% (inactive)
17,CCOc1ccc(S(=O)(=O)NCCC(=O)NCC(C)(C)N2CCOCC2)cc1,-3.6% (inactive)
18,C=C(C)C1CC=C(C)/C(=N/NC(=O)CCCNc2cccc(C)c2)C1 (configuration not stated),1.4% (inactive)
19,O=c1[nH]c2ccccc2n1C1CCN(CCOc2ccccc2)CC1,-8% (inactive)

row,Structure (SMILES),inhibition
1,O=C1c2ccccc2C(=O)C1c1ccccc1,-13.9% (inactive)
2,CC[C@]12c3[nH]c4ccc(Cl)cc4c3CCN1C(=O)[C@@H](CC(=O)NCCCOC)C[C@@H]2C(=O)N1CCN(C(=O)c2ccco2)CC1,0.7% (inactive)
3,C[C@H]1CC[C@]2(O[C@@H](CCO)C[C@@H](O)[C@@H]2O)O1,13.5% (inactive)
4,CC(NC(=O)c1cc2cc(Cl)ccc2oc1=N)c1ccccc1 (configuration not stated),-11% (inactive)
5,COc1ccc(OCC(=O)OCCN(C)C)cc1,1.6% (inactive)
6,CCOC(=O)c1cc2cc(C)ccc2[nH]1,1.1% (inactive)
7,CC(=O)NCC(=O)N(C)C(C(=O)Nc1ccc2c(c1)OCCO2)c1ccccc1 (configuration not stated),-6% (inactive)
8,COC(=O)Cc1nc2c(N)nc(N)nc2[nH]c1=O,26.3% (active)
9,COC(=O)CCCC1=CC2=CC(=O)C(C)(OC(=O)c3cccs3)C(=O)C2=CN1c1cccc(C#N)c1 (configuration not stated),-18.7% (inactive)
10,Cc1ccc(-n2c(C)cc(/C=N\NC(=O)CC(=O)NC(C)C)c2C)cc1,32.4% (active)
11,COC(=O)c1c(C)[nH]c(C(=O)NCCc2ccc(S(N)(=O)=O)cc2)c1C,-1.4% (inactive)
12,CCCN(CC1CC1)C(=O)COC(=O)c1ccc(C)cc1O,-9.9% (inactive)
13,COc1ccccc1NC(=S)N1CCC(NC(=O)C23CC4CC(CC(C4)C2)C3)CC1,-1.5% (inactive)
14,CC1CCC(NC(=O)CN(C)S(=O)(=O)c2ccc3c(c2)c(=O)n(C)c(=O)n3C)CC1 (configuration not stated),25.4% (active)
15,C=CCN1CCN(c2ccncc2S(=O)(=O)N2CCN(C)CC2)CC1,1.6% (inactive)
16,Cc1c(C(C)CCCO)oc(=O)c2c1Oc1c(C)c(C(C)C[C@@H](C)O)oc(=O)c1C2 (some centres not stated),13.8% (inactive)
17,O=C(C(NS(=O)(=O)c1cccc2nsnc12)c1ccccc1)N1CCN(c2ccccc2)CC1 (configuration not stated),3.4% (inactive)
18,Cc1ccc(S(=O)(=O)N(CC(O)CN2C(=O)NC(C)(C)C2=O)c2cccc([N+](=O)[O-])c2)cc1 (configuration not stated),24.8% (active)
19,COc1cccc(OC)c1C(=O)N1CCN(Cc2cccnc2)CC1,1.8% (inactive)

# Reference: PubChem BioAssay AID602438 (Sanford-Burnham Center for Chemical Genomics, 2012)
